High-throughput results (PubChem)
HT1080 IDH1KD tx: qHTS for induction of synthetic lethality in tumor cells producing 2HG: qHTS for the HT-1080-IDH1KD cell line. HT-1080 IDH1 knockdown viability, ATP luminescence, 48 h. Potency, µM (series often up to 46.1 µM), for the others: top-dose activity, negative = toxicity, usual class: cytotoxic. hit rate 2% among 360,000;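 further: 0% = DMSO wells and -100% = cell-free medium wells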
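Luminescent ATP read-out (CellTiter-Glo, 10 min at room temperature) after 48 h compound exposure at 37 °C gave viability of IDH1-knockdown HT-1080 cells. Activity was normalised to DMSO and cell-free wells, then fitted as concentration-response curves.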
KB-3-1 tox: qHTS assay for MDR1-selective chemotherapeutics: Primary screen using the parental adenocarcinoma cell KB-3-1. KB-3-1 viability, CellTiter-Glo ATP luminescence, 72 h. Potency, µM (top dose mostly 46.1 µM), most hits filed as cytotoxic. hit rate 1.4% among 400,000; further: on the % scale 0 is the no-effect control and ±100 the full control effect; nearly all actives have a fitted effect of over 60% in size
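Parental KB-3-1 adenocarcinoma cells in phenol-red-free DMEM with 10% FBS were pin-treated with compounds at several concentrations, incubated 72 h at 37 °C, and viability read by CellTiter-Glo luminescence; concentration-effect curves were fitted after normalization.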
MCF10A rerep: A quantitative high throughput screen for small molecules that induce DNA re-replication in MCF 10a normal breast cells | MCF 10A DNA re-replication, Hoechst nuclear intensity, 48 h | Potency, µM (series often up to 46.1 µM), inactives show at the highest dose activity, positive = re-replication, most hits filed as activators | hit rate 2.9% among 350,000 | AID 624296, 2012; further: % of control where 0% means no effect; nearly all actives have a fitted effect of over 50% in size
KB-V1 cytotox: qHTS assay for MDR1-selective chemotherapeutics: Primary screen using the drug-selected MDR subline cells KB-V1. KB-V1 MDR cells viability, CellTiter-Glo, 72 h. Potency, µM (series often up to 46.1 µM), actives largely listed as cytotoxic. hit rate 3.4% among 400,000. AID 1347076, 2019; further: on the % scale 0 is the no-effect control and ±100 the full control effect; nearly all actives have a fitted effect of over 60% in size
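qHTS viability screen in drug-selected KB-V1 MDR cells: 72 h compound treatment at 37 degrees C, ATP luminescence end point.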
HT1080NT lethal: qHTS for induction of synthetic lethality in tumor cells producing 2HG: qHTS for the HT-1080-NT fibrosarcoma cell line; hit rate 1.6% among 360,000; AID 686970, 2013; HT-1080-NT fibrosarcoma viability, CellTiter-Glo ATP luminescence, 48 h; Potency, µM (series often up to 46.1 µM), inactives show at the top dose activity, negative = less viability, hits mostly cytotoxic;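 further: NT is the 2HG producing partner of a matched IDH1 knockdown line; 0% = DMSO-treated cells and -100% = media-only wells without cells; nearly all actives have a fitted effect of over 55% in size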
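750 cells/well, RPMI + 5% FBS; 2 h settle, compound pin-transfer, 48 h at 37 degrees C. CellTiter-Glo 10 min RT, luminescence. Normalized to DMSO and media-only wells.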
SW480 rereplic: A quantitative high throughput screen for small molecules that induce DNA re-replication in SW480 colon adenocarcinoma cells; SW480 DNA re-replication, Hoechst DNA content imaging, 48 h; AID 624297, 2012; Potency, µM (titrated, usually from 46.1 µM), for the others: at the highest dose re-replication activation, usual class: activators; hit rate 1.8% among 340,000; further: % of control where 0% means no effect; nearly all actives have a fitted effect of over 55% in size
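Quantitative HTS format with DMSO vehicle controls; 48 hr drug incubation at 37 C, then 40 min Hoechst staining and scanning imager measurement at 405 nm excitation.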
The depositor's hits bear a star; i = inactive; ? = inconclusive; . = not tested or not shown; ! = not confirmed by another sample. Compounds with a hit are over-represented: about 7.9% of the library has one in this group of screens. The call rests on the fitted dose curve; in most records, active means well fitted curve in the direction sought with a large enough effect; inconclusive means small, poorly fitted or top-dose-only effect, or another doubt; inactive means no such curve, though single readings can be large; an effect the other way counts as inactive or inconclusive. Potency means the concentration at half of the fitted maximal effect.

SMILES	HT1080 IDH1KD tx	KB-3-1 tox	MCF10A rerep	KB-V1 cytotox	HT1080NT lethal	SW480 rereplic
CC(NC(=O)CSc1nc2ccccc2n1C)c1ccccc1 (stereo unspecified)	22.6%	i	0.6%	i	13.3%	-11.8%
COc1ccc2nc(C)cc(N/N=C/c3ccc(F)cc3)c2c1	4.61µM*	25.9µM*	23.1µM*	?	2.91µM*	16.4µM*
Cc1ccc(NC(=O)CN(C)C(=O)Cc2coc3cc(C)c(C)cc23)cc1	-6.4%	i	2.6%	i	0.0%	-25.8%
COc1ccc(/C=N/N(C)C2=NS(=O)(=O)c3ccccc32)cc1	-9.2%	i	4.4%	i	9.8%	0.0%
COc1ccc(CC(=O)O/N=C(\N)c2ccc(C)cc2)cc1	-2.8%	i	-0.3%	i	-3.7%	1.3%
CC(=O)N/N=C(\C)C1COc2ccccc2O1 (stereo unspecified)	10.7%	?	0.0%	?	9.0%	-3.2%
CCN1CCN(CCCNC(=O)CCc2nc(-c3ccc(OC)cc3)no2)CC1	6.9%	i	-11.6%	i	2.8%	6.9%
Cn1c(-c2ccc(F)cc2)cnc1NCc1ccccc1	-26.1%	?	?	20.6µM*	-22.1%	?
c1ccc(-c2n[nH]c(-c3ccccn3)n2)nc1	?	i	5.4%	?	-5.9%	-6.1%
O=C(c1c(F)cccc1F)N1CCCC(c2nc(-c3cccs3)no2)C1 (stereo unspecified)	-16.1%	i	21.1%	i	-16.1%	-4.2%
O=C1c2ccccc2C(=O)N1CCc1csc(-c2cccc(Cl)c2)n1	-8.0%	i	?	?	0.4%	8.4%
Cc1sc2nc(SCc3ccccc3)n(Cc3ccco3)c(=O)c2c1C	8.1%	i	9.2µM*	i	-2.2%	6.2%
COc1ccc(-c2nc(-c3ccc(NC(=O)c4ccc(Br)o4)cc3)no2)cc1OC	?	i	2.59µM*	i	?	14.5%
COc1ccc(CNC(=O)c2cc3cc(OC)ccc3oc2=O)cc1	?	14.6µM*!	16.4µM*	?	-24.6%	-8.3%
O=C(CSc1nc(=O)n2cc(Cl)ccc2n1)Nc1cccc2ccccc12	-14.1%	?	-0.2%	25.9µM*	?	23.9%
COc1ccc(S(=O)(=O)N(C)CC(=O)NCc2ccc3c(c2)OCO3)cc1	-0.3%	i	-0.6%	i	5.3%	-9.8%
O=CN/C=C/c1cc(O)ccc1O	-19.2%	i	?	i	-18.4%	?
COc1cc(C=c2c3ccccc3n3c2cc(-c2ccccc2)[n+]3C)cc(OC)c1OC	?	?	?	?	-15.4%	?
Nc1nc(SCC(=O)N2CCCCC2)[nH]c(=O)c1NC(=O)c1ccccc1F	-9.3%	i	-0.8%	i	-7.1%	-23.4%
COc1cccc(-c2cn3nc4c(nc3n2)CCCC4)c1	16.4µM*	18.4µM*	?	?	?	?
COC(=O)C1=C(C)N(Cc2ccc(C)cc2)C(=O)/C1=C\c1ccc(O)c(OC)c1	?	i	?	?	?	1.2%
COc1cc(CN(CCN(C)C)Cc2ccccc2)ccc1OCc1ccccc1	20.6µM*	?	?	?	23.1µM*	?
CCOC(=O)C1=C[C@@H](C(C)(C)C)N(S(=O)(=O)c2ccc(C)cc2)[C@H]1c1cccc(Cl)c1	18.4µM*	?	.	i	?	.
Cc1nc(NC2=NCN(CCCN3CCOCC3)CN2)nc2c(C)cccc12	-13.0%	8.2µM*	?	i	-5.3%	?
CCCc1cc(N2CCN(C(=O)c3ccco3)CC2)n2c(nc3ccccc32)c1C#N	-13.3%	i	20.6µM*	i	-25.6%	?
SMILES	HT1080 IDH1KD tx	KB-3-1 tox	MCF10A rerep	KB-V1 cytotox	HT1080NT lethal	SW480 rereplic
CC1CCCN(C(=O)CN2C(=O)CSc3ccc(S(=O)(=O)N4CCOCC4)cc32)C1 (stereo unspecified)	13.7%	i	0.3%	?	9.5%	-8.1%
O=S(=O)(Nc1nc2ccccc2nc1N1CCN(c2ccccc2F)CC1)c1ccc(Cl)cc1	-17.0%	11.2µM*	10.3µM*	?	-8.2%	-1.6%
O=C(CSc1ccsc1[N+](=O)[O-])N1CCN(c2ccc(Cl)cc2)CC1	-0.8%	i	-1.0%	i	4.7%	1.5%
COC(=O)C1=C(C)N(c2cc(Cl)cc(Cl)c2)C(=O)C1	?	?	18.0%	?	20.6µM*	?
c1cnc2c(SCc3ccc(-c4nnco4)cc3)cccc2c1	-16.7%	i	3.9%	14.6µM*	-12.9%	?
Cc1ccc(S(=O)(=O)CCC(=O)NC2CCCCC2)cc1	4.5%	i	3.5%	i	10.8%	-4.6%
CCCCOP(=O)(OCCCC)C1(NS(=O)(=O)c2ccccc2)C=CC(=O)c2ccccc21 (stereo unspecified)	23.1µM*	?	?	?	20.6µM*	?
CC1=C(C)/C(=N/OC(=O)c2cccc([N+](=O)[O-])c2)C=CC1=O	18.4µM*	i	8.2µM*	i	?	8.2µM*
O=S(=O)(NCCN1CCOCC1)c1ccc2ccccc2c1	-5.5%	i	36.9%	i	2.0%	?
Oc1ccc(/C=N/Nc2nc(-c3cccnc3)nc3ccccc23)c(O)c1	?	i	?	i	?	?
Cc1nnc(N/N=C/c2cc(C)n(-c3ccc(F)cc3)c2C)n1N	?	i	?	i	23.1µM*	18.0%
O=C(Nc1ccc(-c2csc(Nc3cccc(C(F)(F)F)c3)n2)cc1)c1ccccc1	-12.5%	?	18.4µM*	i	-23.2%	?
CC1=C(n2nnc3ccccc32)C(c2ccccc2)C(C#N)=C(N)O1 (stereo unspecified)	4.6%	i	4.5%	i	6.1%	1.3%
Cc1ccc(NC(=O)CN(c2ccc(Cl)cc2)S(=O)(=O)c2cc([N+](=O)[O-])ccc2Cl)cc1	-19.8%	?	?	?	-18.1%	?
COc1ccccc1NC(=O)Nc1nc(CC(=O)NCc2ccccn2)cs1	-6.6%	i	?	i	-10.9%	11.6µM*
CCCCCOC(=O)Nc1nnc(CCCCC)s1	1.3%	i	9.3%	i	?	-4.7%
COc1ccc(NC(=O)c2sc(=O)n(Cc3ccc(F)c(Cl)c3)c2C)cc1OC	?	4.61µM*	.	?	-11.6%	.
Clc1cccc(Cl)c1/C=C/c1nc2ccccc2[nH]1	?	?	28.7%	?	?	20.9%
